# Measured values taken from ChEMBL document CHEMBL3988442, “University of Dundee, Small-Polar-MMV Screening Library” (2021).
# Out of some 48,000 compounds screened, about 13,000 (27%) showed an effect of 50% or more. The list shows a part of the results.
# Tested on: Wolbachia pipientis
# Assay: Anti-Wolbachia Cell-Based Screen
# Format: functional
# Parameters: scale not given: in the data most compounds retested in dose-response had high values
# Settings: 5 µM
row,SMILES,Percent Effect [%]
1,O=C(c1ccno1)N1CC2(CCC(C(=O)N3CCCC3)O2)C1 (stereo not drawn),1.973
2,COc1ccc(C(=O)N2CCCC(CNS(C)(=O)=O)C2)cc1F (stereo not drawn),1.055
3,COc1ccccc1CN1C[C@@H]2CN(C(C)=O)CCO[C@@H]2C1.O=C(O)C(F)(F)F,111.4
4,COc1cccc(OCC(=O)NS(=O)(=O)c2ccc(C)s2)c1,7.75
5,O=C(Cc1noc2ccccc12)N1CCCC1c1noc(C2CC2)n1 (stereo not drawn),8.423
6,COC[C@@]12CCO[C@@H]1CCN(Cc1ccc(C)s1)C2.O=C(O)C(F)(F)F,-10.75
7,CC(C)c1nc(C2CCCN2CCOCC2CC2)no1 (stereo not drawn),114
8,CSCC(C)N(C)C(=O)CN1CCN(c2ccccn2)CC1 (stereo not drawn),-3.468
9,Cc1cc(C)n(CC(=O)N2CCCCC2CCN2CCCC2=O)c(=O)n1 (stereo not drawn),117.3
10,O=S(=O)(c1cccc(F)c1)N1CCCCC1c1ccn[nH]1 (stereo not drawn),127.9
11,O=C(O)c1cc(-c2cc[nH]n2)cc(S(=O)(=O)N2CCCCCC2)c1,5.373
12,Cc1nc2c(c(C)c1CC(=O)NCc1cccc(C#N)c1)c(=O)[nH]n2C,1.091
13,CN1CCN(C(=O)c2cnsn2)c2ccc(F)cc21,79.94
14,Cc1cccc(NS(=O)(=O)c2cnn(C)c2)c1C#N,-6.698
15,CC1COCCN1C(=O)NCCn1ccnc1 (stereo not drawn),4.662
16,COCCN1CCC2(CC1)CC(OCC1CC1)c1ccc(C)cc12 (stereo not drawn),-29.1
17,Cn1ncc2c(N[C@@H]3CS(=O)(=O)C[C@H]3O)nc(C(C)(C)C)nc21,-3.65
18,Cc1noc(CN(Cc2ccco2)Cc2cccc3c2OCO3)n1,-16.92
19,CNS(=O)(=O)c1cccc(C(C)NCc2cccc(O)c2)c1 (stereo not drawn),-12.85
20,Cc1nc(CN2C[C@@H]3CN(C(=O)c4cnccn4)C[C@@H]3C2=O)cs1,9.269
21,Cc1ccc(N(C)[C@@H]2CC[C@@H]3CN(C(=O)C4CCOCC4)C[C@@H]32)nn1,186.8
22,COCCc1ncc(CN2CCC3(CCCN(CC4CC4)C3)C2)cn1 (stereo not drawn),106.1
23,CCCS(=O)(=O)NC1CCc2c(ccc(=O)n2CC2CC2)C1 (stereo not drawn),-27.38

row,SMILES,Percent Effect [%]
1,Cc1ccc(-c2ccc(C(=O)NCCC(=O)N(C)C)c(F)c2)cc1,-15.57
2,COc1c(F)cc(CN2CCC3(CC2)CN(C)C(=O)O3)cc1Cl,-3.055
3,Cc1nc(CN2CC[C@H]3[C@@H]2CCC(=O)N3c2cnn(C)c2)cs1.O=C(O)C(F)(F)F,98.36
4,CC(C)C1CN(C(=O)c2cc(=O)[nH]c(=O)[nH]2)CCC(=O)N1CC1CC1 (stereo not drawn),7.498
5,Cc1cccc(CN2C(=O)CCC23CCN(Cc2ccoc2)CC3)n1,102.5
6,O=C(O)C(=O)O.c1cnc(-c2noc(C3CN(Cc4ccc5c(c4)CCO5)C3)n2)nc1,8.464
7,COCc1cc(NCc2ccccc2OC)ncn1,-8.883
8,Cc1nc(C)c(C(=O)N2CCCN(Cc3cnn(C)c3)CC2)s1,16.21
9,CN1CCC(c2ncc3c(n2)CCN(C(=O)CC2C=CCC2)C3)CC1 (stereo not drawn),-2.125
10,CCOCc1cccc(NC(=O)C2COCCO2)c1 (stereo not drawn),8.112
11,CNc1cc(C)nc(N2Cc3cnn(Cc4ccc(F)cc4)c3C2)n1,67.48
12,CCN1CCCN(S(=O)(=O)c2cc3ccccc3o2)CC1,-2.661
13,Cl.O=C(N1CCCC1)N1CCc2c(CNc3ncccn3)cncc2C1,-8.095
14,O=C(NCc1ccco1)[C@@]12CCO[C@@H]1CCN(Cc1ccccn1)C2.O=C(O)C(F)(F)F.O=C(O)C(F)(F)F,-8.079
15,CN(C)CCOCc1ncn2c1CN(c1ncc(F)cn1)CCC2.O=C(O)C(F)(F)F,-8.613
16,CC(C)N[C@@H]1CC[C@@H]1NC(=O)c1ccccc1OC(F)(F)C(F)F,-9.491
17,COc1ncc(C(=O)N2CCC3(CC2)C(=O)Nc2ccccc23)cn1,-4.36
18,CCS(=O)(=O)N1CCc2ccc(NC(=O)Nc3cccc(F)c3)cc21,144.6
19,Cc1nc(CN2CCOC(CNc3cccnn3)C2)cs1 (stereo not drawn),-1.722
20,O=C(CNc1cccc(S(=O)(=O)C(F)F)c1)NCc1ccco1,4.728
21,O=C(N1CCc2ccccc2CC1)C1(O)Cc2ccccc2C1,1.099
22,CCCc1noc(CN2CCN(c3nccs3)CC2)n1,101
23,O=C(NCC(c1ccc(F)cc1)N1CCOCC1)Nc1cn[nH]c1 (stereo not drawn),114.1

row,SMILES,Percent Effect [%]
1,CCN1CCC(CC(=O)NC[C@H]2CCc3ccccc3O2)CC1,15.83
2,O[C@@H]1CN(Cc2cc(Cl)cc3cccnc23)C[C@@H]1O,10.63
3,CN(C)CCNCC1(O)CCCN(Cc2cccc(F)c2F)C1=O (stereo not drawn),-8.676
4,CCN(CC)c1ccc(-c2nc(-c3cccc(OC)c3OC)no2)cn1,-1.328
5,c1cc2n(n1)CC(CNCc1ccc(OC3CCCCC3)nc1)CN2 (stereo not drawn),-3.239
6,c1cnc(-c2cnc(N3CCSCC3)nc2C2CCCO2)cn1 (stereo not drawn),-3.576
7,Cc1cc(C)c2cc(CNCCCN3CCOCC3)c(=O)[nH]c2c1,97.61
8,Cc1nn(C)c(C)c1C1CCCN1C(=O)CCc1cscn1 (stereo not drawn),-3.183
9,COc1ccc(-c2noc(CNC(C)Cn3cccn3)n2)c(OC)c1 (stereo not drawn),-1.941
10,COC[C@@H]1CCC[C@@]12CN(C(=O)N(C)C)CCO2,101.2
11,CN1CCCN(C(=O)c2cc3c(s2)CCN3C(=O)C2CC2)CC1,2.998
12,Cc1ccc2c(n1)N(Cc1cccnc1)CCN(Cc1cnn(C)c1)C2,105.8
13,Cc1nn(C)cc1-c1ccnc(N(C)Cc2cnn(C)c2)n1,-26.11
14,Cc1nc(O)c2nnn(C[C@H]3CCCN3C(=O)c3cccc(F)c3)c2n1,-3.685
15,CCc1[nH]c2c(CNc3cncc(C(=O)N(C)C)n3)cc(C)cc2c1C,-3.475
16,Cc1nnc(Cn2cc(I)cc(C)c2=O)o1,62.5
17,O=C1CC[C@H]2CN(c3ncccc3F)CC[C@H]2N1CCc1ccccc1,4.939
18,COCCN(CCOC)c1ncccc1I,19.77
19,Cc1ccc(C(=O)N2CCCS2(=O)=O)cc1Cl,-5.646
20,COC(=O)Cn1nc(-c2ccccc2F)ccc1=O,121.8
21,O=C1CCN(C(=O)CCc2cc(Br)cs2)CCN1,-5.326
22,CC(=O)NC1CCCN(C(=O)Nc2nnc(C(C)C)s2)C1 (stereo not drawn),-25.39
